This note sets out measurements from PubChem BioAssay (EPA / NIEHS).

Calls of active or inactive are those of the source. Rule for the calls: active = hit-call score of the fitted dose curve at least 0.9, where 1 is the maximum; inactive = score below 0.9.

Hepatocyte nuclear factor 6 (Homo sapiens), sequence (Q9UBC0 whole entry, looked up): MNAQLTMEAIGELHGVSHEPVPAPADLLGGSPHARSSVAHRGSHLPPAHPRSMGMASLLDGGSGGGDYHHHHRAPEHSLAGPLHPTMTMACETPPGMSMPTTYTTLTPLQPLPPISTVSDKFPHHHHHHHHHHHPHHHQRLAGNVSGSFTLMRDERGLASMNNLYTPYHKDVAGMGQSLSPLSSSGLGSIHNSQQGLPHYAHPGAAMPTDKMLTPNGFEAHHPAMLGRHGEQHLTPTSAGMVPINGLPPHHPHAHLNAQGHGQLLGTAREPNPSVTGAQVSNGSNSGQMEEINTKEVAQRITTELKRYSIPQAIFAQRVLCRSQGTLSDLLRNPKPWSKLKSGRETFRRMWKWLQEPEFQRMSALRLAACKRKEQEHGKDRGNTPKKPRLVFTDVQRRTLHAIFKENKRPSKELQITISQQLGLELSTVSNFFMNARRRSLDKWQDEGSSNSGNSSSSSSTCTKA
Hypoxia-inducible factor 1-alpha (Homo sapiens), sequence (Q16665 whole entry, looked up): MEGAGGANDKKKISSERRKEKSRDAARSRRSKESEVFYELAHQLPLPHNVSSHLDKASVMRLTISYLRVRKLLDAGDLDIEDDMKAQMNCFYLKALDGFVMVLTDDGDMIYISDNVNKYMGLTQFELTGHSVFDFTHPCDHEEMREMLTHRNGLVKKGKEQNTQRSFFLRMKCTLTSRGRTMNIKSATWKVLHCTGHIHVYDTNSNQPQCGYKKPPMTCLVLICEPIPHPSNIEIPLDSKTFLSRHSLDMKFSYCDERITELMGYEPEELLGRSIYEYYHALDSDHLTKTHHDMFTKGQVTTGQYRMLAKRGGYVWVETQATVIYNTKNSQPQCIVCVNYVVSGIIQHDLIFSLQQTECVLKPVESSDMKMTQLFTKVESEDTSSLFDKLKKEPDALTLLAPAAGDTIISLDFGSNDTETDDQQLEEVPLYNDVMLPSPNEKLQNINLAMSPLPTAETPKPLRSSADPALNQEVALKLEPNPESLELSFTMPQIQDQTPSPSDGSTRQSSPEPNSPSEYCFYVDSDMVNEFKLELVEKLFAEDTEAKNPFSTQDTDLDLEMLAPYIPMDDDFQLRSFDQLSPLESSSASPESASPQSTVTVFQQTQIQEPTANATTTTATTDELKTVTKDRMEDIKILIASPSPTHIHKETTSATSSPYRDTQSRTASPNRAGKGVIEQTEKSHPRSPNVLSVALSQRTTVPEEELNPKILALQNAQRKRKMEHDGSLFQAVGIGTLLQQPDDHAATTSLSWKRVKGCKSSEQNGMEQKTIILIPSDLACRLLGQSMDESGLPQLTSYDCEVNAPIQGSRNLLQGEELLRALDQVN

System in one assay: not listed separately
In words: ATG_M_06_CIS: Attagene CIS-FACTORIAL HepG2 Assay for M06 Transcription Factor (Internal Marker) (AID 2282950). Conditions: HepG2 Attagene CIS-FACTORIAL M06 internal marker reporter; actives raise or lower the signal. In a few lines: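 Steps: transfect HepG2 with multiplexed cis-element reporter constructs; dose chemical 24 h; extract RNA with DNase treatment; reverse-transcribe, PCR-amplify, 6-FAM label, HpaI digest; separate fragments by capillary electrophoresis. Activity fitted both directions versus DMSO.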
On to `NC(=O)C(F)(F)C(F)(F)C(F)(F)C(F)(F)F`, for which the compound was classed as inactive.
Take `O=P(O)(O)OCCC(F)(F)C(F)(F)C(F)(F)C(F)(F)C(F)(F)C(F)(F)F`: the compound was classed as inactive.
Turning to `CC(=O)Nc1ccc(N=Nc2cc(C)ccc2O)cc1`, the outcome was inactive.
For the compound `CCCCCCC(C)OC(=O)CCCCC(=O)OC(C)CCCCCC` (stereo not given), the compound was classed as inactive.
Same read-out and setting: the entry for `CC(Cc1ccc(O)c(O)c1)C(C)Cc1ccc(O)c(O)c1` (stereo not given) is “inactive”; for `FC(F)(F)C(F)(F)C(F)(F)C(F)(F)C(F)(F)C(F)(F)C(F)(F)C(F)(F)CCS` it is “inactive”; for `OCC(F)(F)C(F)(F)C(F)(F)C(F)(F)C(F)(F)C(F)F` it is “inactive”.
The same measure, in the same setting: the entry for `FC(F)(F)C(F)(F)C(F)(F)N(C(F)(F)C(F)(F)C(F)(F)F)C(F)(F)C(F)(F)C(F)(F)F` is “inactive”; for `c1ccc(-c2ccccc2-c2ccccc2)cc1` it is “inactive”; for `FC(F)(I)C(F)(F)C(F)(F)C(F)(F)I` it is “inactive”.
Same read-out and setting: the entry for `CCCCCCCCC(F)(F)C(F)(F)C(F)(F)C(F)(F)C(F)(F)C(F)(F)F` is “inactive”; for `CC/C=C\CCOC(=O)c1ccccc1` it is “inactive”; for `O=S(=O)(O)c1ccc2ccccc2c1` it is “inactive”.
Regarding `Cc1cccc(N(C)C)c1`, the compound was called inactive.
The same measure, in the same setting: the entry for `O=C(O)C(F)(OC(F)(F)C(F)(OC(F)(F)C(F)(OC(F)(F)C(F)(F)C(F)(F)F)C(F)(F)F)C(F)(F)F)C(F)(F)F` (stereo not given) is “inactive”.
On the same count and under the same terms, the entry for `FC(F)(F)C(F)(F)C(F)(F)C(F)(F)C(F)(F)C(F)(F)CCS` is “inactive”; for `COC(OC(C)=O)c1ccccc1` (stereo not given) it is “inactive”.
Same read-out and setting: the entry for `FC(F)(F)C(F)(F)C(F)(F)C(F)(F)C(F)(F)CCI` is “inactive”.

The target of the next assay is Hypoxia-inducible factor 1-alpha (Homo sapiens) (UniProt Q16665). In words: ATG_HIF1a_CIS: Attagene CIS-FACTORIAL HepG2 Assay for human Hypoxia Inducible Factor 1 (HIF1A) (AID 2282951). The settings on record: HepG2 Attagene cis-factorial HIF1a reporter transcription; actives raise or lower the signal. The procedure, abridged:
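HepG2 cells transiently transfected with multiple cis-regulated reporter transcription units measure endogenous transcription factor activity. After 24 h exposure, reporter mRNA is quantified by RT-PCR with 6-FAM labelling, HpaI digestion and capillary electrophoresis. Bidirectional fitting against DMSO.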
As for `O=P(O)(O)OCCC(F)(F)C(F)(F)C(F)(F)C(F)(F)C(F)(F)C(F)(F)F`, the compound was classed as inactive.
Still for that read-out and setting: the entry for `CC(=O)Nc1ccc(N=Nc2cc(C)ccc2O)cc1` is “inactive”.
`CC(Cc1ccc(O)c(O)c1)C(C)Cc1ccc(O)c(O)c1` (stereo not given): the AC50 was 8.95 µM (active).
Take `FC(F)(F)C(F)(F)C(F)(F)C(F)(F)C(F)(F)C(F)(F)C(F)(F)C(F)(F)CCS`: the compound was called inactive.
Still for that read-out and setting: the entry for `OCC(F)(F)C(F)(F)C(F)(F)C(F)(F)C(F)(F)C(F)F` is “inactive”.
On the same count and under the same terms, the entry for `COC(=O)CCC(F)(F)C(F)(F)C(F)(F)C(F)(F)F` is “inactive”; for `FC(F)(I)C(F)(F)C(F)(F)C(F)(F)I` it is “inactive”; for `CC/C=C\CCOC(=O)c1ccccc1` it is “inactive”.
The same measure, in the same setting: the entry for `O=S(=O)(O)c1ccc2ccccc2c1` is “inactive”; for `FC(F)(F)C(F)(F)C(F)(F)CI` it is “inactive”.
For the compound `O=C(O)C(F)(OC(F)(F)C(F)(OC(F)(F)C(F)(OC(F)(F)C(F)(F)C(F)(F)F)C(F)(F)F)C(F)(F)F)C(F)(F)F` (stereo not given), the call was inactive.
Consider `Nc1ccc(Oc2cccc(Oc3ccc(N)cc3)c2)cc1`, for which the AC50 is 26.9 µM (active).
Consider `COC(OC(C)=O)c1ccccc1` (stereo not given), for which the compound was classed as inactive.
As for `FC(F)(F)C(F)(F)C(F)(F)C(F)(F)C(F)(F)CCI`, the result was inactive.
With `Nc1ccc([N+](=O)[O-])cc1O`, the half-maximal activity concentration (AC50) was 31 µM (active).
For the compound `C#C[C@]1(O)CC[C@H]2[C@@H]3CCc4cc(OC)ccc4[C@H]3CC[C@@]21C`, the compound was called inactive.
With `CC(C)=CCCC(C)CCOC(=O)C(C)C` (stereo not given), the result was inactive.
The same measure, in the same setting: the entry for `CC(CCl)OP(=O)(OC(C)CCl)OC(C)CCl` (stereo not given) is “inactive”.
The same measure, in the same setting: the entry for `FC(F)(F)C(F)(F)C(F)(F)C(F)(F)C(F)(F)C(F)(F)CC1CO1` (stereo not given) is “inactive”.

The next assay addresses Hepatocyte nuclear factor 6 (Homo sapiens) (UniProt Q9UBC0). In words: ATG_HNF6_CIS: Attagene CIS-FACTORIAL HepG2 Assay for human Hepatocyte Nuclear Factor 6 (HNF6) (AID 2282952). Conditions: HepG2 Attagene cis-factorial HNF6 reporter transcription; actives raise or lower the signal. In a few lines:
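HepG2 cells transiently transfected with cis-element-driven multiple reporter transcription units, dosed 24 h; reporter mRNA quantified by RT-PCR, FAM primer extension, HpaI digestion and capillary electrophoresis; bidirectional fit versus DMSO baseline.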
Turning to `O=P(O)(O)OCCC(F)(F)C(F)(F)C(F)(F)C(F)(F)C(F)(F)C(F)(F)F`, the compound was classed as inactive.
On the same count and under the same terms, the entry for `CC(=O)Nc1ccc(N=Nc2cc(C)ccc2O)cc1` is “inactive”.
On the same count and under the same terms, the entry for `CCCCCCC(C)OC(=O)CCCCC(=O)OC(C)CCCCCC` (stereo not given) is “inactive”; for `CC(Cc1ccc(O)c(O)c1)C(C)Cc1ccc(O)c(O)c1` (stereo not given) it is “inactive”.
Still for that read-out and setting: the entry for `FC(F)(F)C(F)(F)C(F)(F)C(F)(F)C(F)(F)C(F)(F)C(F)(F)C(F)(F)CCS` is “inactive”; for `FC(F)(Br)C(F)(F)C(F)(F)C(F)(F)C(F)(F)C(F)(F)Br` it is “inactive”.
Regarding `COC(=O)CCC(F)(F)C(F)(F)C(F)(F)C(F)(F)F`, the outcome was inactive.
For `FC(F)(F)C(F)(F)C(F)(F)N(C(F)(F)C(F)(F)C(F)(F)F)C(F)(F)C(F)(F)C(F)(F)F`, the outcome was inactive.
On the same count and under the same terms, the entry for `FC(F)(F)C(F)(F)C(F)(F)C(F)(F)C(F)(F)C(F)(F)C(F)(F)C(F)(F)F` is “inactive”; for `c1ccc(-c2ccccc2-c2ccccc2)cc1` it is “inactive”; for `CCO[Si](CCC(F)(F)C(F)(F)C(F)(F)C(F)(F)C(F)(F)C(F)(F)F)(OCC)OCC` it is “inactive”.
The same measure, in the same setting: the entry for `FC(F)(I)C(F)(F)C(F)(F)C(F)(F)I` is “inactive”; for `CCCCCCCCC(F)(F)C(F)(F)C(F)(F)C(F)(F)C(F)(F)C(F)(F)F` it is “inactive”; for `FC(F)(F)C(F)(F)CNCC(F)(F)C(F)(F)F` it is “inactive”.
As to `CC/C=C\CCOC(=O)c1ccccc1`, the call was inactive.
The same measure, in the same setting: the entry for `O=S(=O)(O)c1ccc2ccccc2c1` is “inactive”; for `O=C(O)C(F)(OC(F)(F)C(F)(OC(F)(F)C(F)(OC(F)(F)C(F)(F)C(F)(F)F)C(F)(F)F)C(F)(F)F)C(F)(F)F` (stereo not given) it is “inactive”; for `Nc1ccc(Oc2cccc(Oc3ccc(N)cc3)c2)cc1` it is “inactive”.
For `COC(OC(C)=O)c1ccccc1` (stereo not given), the outcome was inactive.
The same measure, in the same setting: the entry for `FC(F)(F)C(F)(F)C(F)(F)C(F)(F)C(F)(F)CCI` is “inactive”; for `CC(C)=CCCC(C)CCOC(=O)C(C)C` (stereo not given) it is “inactive”; for `CC(CCl)OP(=O)(OC(C)CCl)OC(C)CCl` (stereo not given) it is “inactive”.
Same read-out and setting: the entry for `FC(F)(F)C(F)(F)C(F)(F)C(F)(F)C(F)(F)C(F)(F)CC1CO1` (stereo not given) is “inactive”.

As a reminder, the AC50 is the concentration at which the activity in the assay is half-maximal.
